From PubChem BioAssay (NCI)
The panel holds about 83,000 compounds, 20% with a hit somewhere; the sample as a whole holds those more often.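 The test compound was applied at a single concentration to cells in 96-well plates for 48 hours, and percent growth was recorded.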 A number with no mark means an inactive call. The source made the active and inactive calls. Rule for the calls: active = growth percent below 10; inactive = the rest.

What was measured:
Test in all cases: NCI-60 one-dose screen, 48 h (100 = growth as untreated, 0 = no growth, -100 = all killed)
Details in all cases: 10 µM unless noted
SR leukemia = system: SR leukemia
RPMI-8226 leukemia = system: RPMI-8226 leukemia
OVCAR-8 ovarian = system: OVCAR-8 ovarian
OVCAR-5 ovarian = system: OVCAR-5 ovarian
OVCAR-4 ovarian = system: OVCAR-4 ovarian
SK-OV-3 ovarian = system: SK-OV-3 ovarian
IGROV1 ovarian = system: IGROV1 ovarian
OVCAR-3 ovarian = system: OVCAR-3 ovarian
HS 578T breast = system: HS 578T breast
NCI/ADR-RES ovarian = system: NCI/ADR-RES ovarian
T-47D breast = system: T-47D breast
BT-549 breast = system: BT-549 breast
MDA-MB-435 melanoma = system: MDA-MB-435 melanoma
SW-620 colon = system: SW-620 colon
MCF7 breast = system: MCF7 breast
HCT-116 colon = system: HCT-116 colon
HCC-2998 colon = system: HCC-2998 colon
KM12 colon = system: KM12 colon

| Compound | growth (SR leukemia) | growth (RPMI-8226 leukemia) | growth (OVCAR-8 ovarian) | growth (OVCAR-5 ovarian) | growth (OVCAR-4 ovarian) | growth (SK-OV-3 ovarian) | growth (IGROV1 ovarian) | growth (OVCAR-3 ovarian) | growth (HS 578T breast) | growth (NCI/ADR-RES ovarian) | growth (T-47D breast) | growth (BT-549 breast) | growth (MDA-MB-435 melanoma) | growth (SW-620 colon) | growth (MCF7 breast) | growth (HCT-116 colon) | growth (HCC-2998 colon) | growth (KM12 colon) |
| --- | --- | --- | --- | --- | --- | --- | --- | --- | --- | --- | --- | --- | --- | --- | --- | --- | --- | --- |
| CCOc1ccc(/C=N\N=C\c2ccc(OCC)cc2)cc1 | 64.3% | 107% | 74.5% | 76.9% | 94.1% | 101% | 78.5% | 114% | 106% | 78.1% | 94.7% | 87.7% | 109% | 52.8% | 67.5% | 45.5% | 98% | 98.1% |
| O=C(N/N=C/c1ccc(O)cc1O)c1ccc(Nc2ccnc(C(F)(F)F)c2)cc1 | 91.8% | 59.2% | 48.2% | 53.2% | 38.6% | 38.9% | 77.1% | 61.6% | 86.4% | 64.2% | 4.87% (active) | 41.5% | 44.7% | 49.3% | 25.5% | 27.5% | 64.7% | 57.2% |
| CCN(CC)c1ccc(/C=N/NC(=O)c2ccc(Nc3ccnc(C(F)(F)F)c3)cc2)c(O)c1 | 153% | 20% | 44.6% | 32.5% | 32.4% | 10.1% | 39.3% | 44% | 64.9% | 26.3% | -2.74% (active) | -2.72% (active) | 17.5% | 41.5% | 13.9% | 23.6% | 38.3% | 24.6% |
| Cc1cc(C(=O)Nc2cc(Nc3ncccc3-c3ncnc4nc[nH]c34)ccc2F)cc(C(F)(F)F)c1 | 51.3% | 53.8% | 57.2% | 33.3% | 47.7% | 87.2% | 103% | 68% | 38.1% | 52.1% | 64.8% | 91.3% | 26.2% | 33.9% | 66.9% | 19.1% | 30.6% | 49.5% |
| CN1CCN(Cc2ccc(NC(=O)c3cncc(C#Cc4cncc5[nH]ncc45)c3)cc2C(F)(F)F)CC1 | -4.67% (active) | 1.42% (active) | 18.2% | 4.44% (active) | 10.2% | 8.47% (active) | -43.8% (active) | 15.8% | -35.5% (active) | 57.4% | 31.3% | 23.5% | 2.84% (active) | -29.1% (active) | 20.5% | 1.91% (active) | 6.34% (active) | 3.69% (active) |
| C[Se]C(=O)CC1=C2C=C(F)C=CC2/C(=C\c2ccc(S(C)=O)cc2)C1C (stereo unspecified) | 22.5% | -23.9% (active) | -66.1% (active) | 17.6% | 26.7% | 6.54% (active) | 21.3% | -7.75% (active) | 2.31% (active) | 2.59% (active) | 48.7% | -89.8% (active) | -25.9% (active) | 4.55% (active) | 15.5% | 7.49% (active) | 68.9% | 50.1% |
| CNC(=O)c1cc(Oc2ccc3nc(NC(=O)Nc4ccc(Cl)c(Cl)c4)sc3c2)ccn1 | 15.4% | 63% | -34.6% (active) | 85.6% | -39.9% (active) | 73.5% | 54.6% | 24.7% | -2.92% (active) | -17.7% (active) | 21.3% | 32.1% | 22.6% | 50.4% | 32.2% | -13.3% (active) | 63.4% | 56.8% |
| C#Cc1cccc(Oc2ccc(NC(=O)CCl)cc2)c1 | 13% [8.25 µM] | 23.9% [8.25 µM] | 31.4% [8.25 µM] | 74.3% [8.25 µM] | 7.96% [8.25 µM] (active) | 98.9% [8.25 µM] | -71.6% [8.25 µM] (active) | -76.8% [8.25 µM] (active) | 80.7% [8.25 µM] | 71.1% [8.25 µM] | 53.9% [8.25 µM] | 38.7% [8.25 µM] | 31.7% [8.25 µM] | 15.9% [8.25 µM] | 13.5% [8.25 µM] | -0.801% [8.25 µM] (active) | 83% [8.25 µM] | 64.2% [8.25 µM] |
| COc1ccc2c(c1)c(-c1ccc(-c3cn(C)c4ccc(OC)cc34)[nH]1)cn2C | -10.7% (active) | 2.15% (active) | 7.19% (active) | 30.9% | -40.3% (active) | 50.9% | 23.1% | -42% (active) | -13% (active) | 3.06% (active) | -51.2% (active) | -28.1% (active) | 41.8% | -48.6% (active) | 38.9% | 4.08% (active) | -3.55% (active) | 9.21% (active) |
| CCCCCCNc1nc(NCCCCCC)c2[nH]c(NCCCCCC)nc2n1 | -33.4% (active) | -29.4% (active) | 57.3% | -7.94% (active) | -16% (active) | 102% | 68.8% | 26.5% | 55.7% | 90.3% | 33.3% | 71.6% | 67.5% | 16.3% | 20.9% | -35% (active) | 46.6% | 50.8% |
| C#Cc1cccc(Nc2nc3ccc([N+](=O)[O-])cc3nc2Nc2cccc(C#C)c2)c1 | -22.1% (active) | -21.7% (active) | -23.3% (active) | -17.6% (active) | -43.7% (active) | -84.9% (active) | -29% (active) | -67.4% (active) | -19.1% (active) | -9.97% (active) | -36.1% (active) | -59.3% (active) | -78% (active) | -64.2% (active) | -12.6% (active) | -94.7% (active) | -80.8% (active) | -77.9% (active) |
| CCOC(=O)C(=Cc1cccc(C#N)c1)C(=O)OCC | 7.73% (active) | 15.1% | 71.6% | 60.1% | 88.2% | 91.3% | 59.8% | 61.2% | 93.9% | 47.6% | 38.8% | 71.2% | 55.4% | 27.9% | 24.3% | 20.9% | 110% | 54.8% |
| COc1ccc(/C=C/C(=O)c2cc3c(N)c(C(=O)Nc4ccccc4C)sc3nc2C)cc1 | 15.2% | -7.33% (active) | 6.22% (active) | 36.6% | 54% | 21.2% | 30.6% | 1.23% (active) | 10.4% | 7.7% (active) | 39.9% | 29.7% | -39.6% (active) | 14.9% | 9.36% (active) | 14.7% | 15.4% | 10.6% |
| O=C1CCCc2nc3sc4c(=O)n(-c5ccccc5Cl)nnc4c3cc21 | 87.8% | 87.6% | 92.2% | 100% | 105% | 107% | 99.9% | 114% | 99% | 103% | 83.8% | 102% | 102% | 102% | 90.4% | 96% | 118% | 107% |
| N=C(N)SCc1cccc2c(CSC(=N)N)cccc12 | 92.9% | 107% | 102% | 92.4% | 116% | 113% | 99.2% | 102% | 100% | 105% | 96.2% | 107% | 107% | 103% | 98.2% | 101% | 104% | 94.5% |
| COc1cc(-c2nc3ccc(C)cc3[nH]2)ccc1OCC(=O)N=Nc1c(O)[nH]c2ccc(Cl)cc12 | -32.8% (active) | -36.6% (active) | -34.7% (active) | 11.1% | -8% (active) | 32% | 4.74% (active) | -70.2% (active) | -22.3% (active) | 83.4% | -43.2% (active) | 68.5% | -2.5% (active) | -58.9% (active) | -64.9% (active) | -34.9% (active) | -32.5% (active) | -40.1% (active) |
| COC(c1ccc2ccccc2c1)C(C)C(F)F (stereo unspecified) | 92% | 98.8% | 99.4% | 95.5% | 109% | 87.5% | 100% | 114% | 116% | 107% | 90% | 95% | 96% | 106% | 109% | 87.7% | 114% | 107% |
